Compound activity as filed in PubChem.
Compounds with a hit are over-represented: about 3.7% of the library has one in this group of screens.
NALP3 yeast inh – inhibitors of NALP3 inflammasome in yeast; Yeast reconstituted NLRP3/ASC/caspase-1, beta-gal luminescence, 24 h; inhibition, % at 10 µM; hit rate 0.39% among 330,000;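 active = inhibition of 50% or more; inactive = inhibition below 50%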;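 note: plate controls were induced DMSO wells for no effect and uninduced yeast grown without galactose for full effect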
tim10-1 inh – inhibits growth of tim10-1 mutant yeast. S. cerevisiae tim10-1 ts strain growth, BacTiter-Glo, 24 h. inhibition, % at 20 µM. hit rate 2.2% among 330,000;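 active = inhibition of at least 40%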;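 note: mutant grown at 25 °C; 0% = DMSO wells with yeast and 100% = wells holding no yeast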
tim23-1 inh – tim23-1 yeast growth inhibition; S. cerevisiae tim23-1 growth, BacTiter-Glo luminescence, 24 h; inhibition, % at 20 µM; hit rate 1.3% among 330,000; AID 463212;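 active = growth inhibition of the mutant yeast at or above 50%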;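 note: temperature-sensitive mutant grown at 25 °C; plate controls were DMSO-treated mutant yeast for no effect and medium wells lacking yeast for full effect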
TIM10 inh – inhibits growth of TIM10 yeast strain; S. cerevisiae TIM10 strain growth, BacTiter-Glo luminescence, 24 h; inhibition, % at 10 µM; hit rate 1.4% among 330,000; AID 463195;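 active = inhibition of 40% or more at the single tested concentration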;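 note: wild-type TIM10 isogenic control strain grown at permissive 25 °C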
PfHsp90 set2 – reduces growth (ATP signal) of yeast expressing P. falciparum Hsp90; inhibition, % at 9.4 µM; S. cerevisiae expressing PfHsp90, BacTiter-Glo ATP, 48 h; yeast lacking PDR1 and PDR3 efflux regulators; hit rate 0.32% among 310,000;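 active = every replicate shows inhibition above about 80%, whatever the replicate mean, limit read from the data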;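 note: 0% = DMSO neutral controls and 100% = 20 µM radicicol positive controls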
tim10 confirm – TIM10 yeast growth inhibition, confirmed; inhibition, % at 10 µM; hit rate 63% among 4,600; S. cerevisiae tim10 strain growth, BacTiter-Glo luminescence, 24 h; AID 463215; shares compounds with TIM10 inh;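 active = inhibition of yeast growth at or above a set limit in either of two replicates at 10 µM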;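 note: this counterscreen used the strain with wild-type TIM10; 0% = yeast with DMSO and 100% = medium wells lacking yeast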
tim23-1 confirm – tim23-1 yeast growth inhibition, confirmed | shares compounds with tim23-1 inh | S. cerevisiae tim23-1 growth, BacTiter-Glo luminescence, 24 h | inhibition, % at 20 µM | hit rate 83% among 4,400 | AID 463218;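 active = inhibition above about 39% in either of two replicate wells at 20 µM, limit read from the data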;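 note: temperature-sensitive tim23-1 mutant grown at 25 °C; 0% = DMSO wells with yeast and 100% = medium wells without yeast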
An asterisk follows results filed as active; . = no result given.

SMILES | NALP3 yeast inh | tim10-1 inh | tim23-1 inh | TIM10 inh | PfHsp90 set2 | tim23-1 confirm | others
Cc1oc(-c2ccccc2)nc1CN1C(=O)C(C)N=C(c2ccccc2F)c2cc(Cl)ccc21 (centres undefined) | 11 | 39 | 52* | 20 | 8 | 57*
C[C@]12C[C@@H](O)[C@H](O)CC1=CCC1C2CC[C@]2(C)C(=O)CCC12 (some centres undefined) | 27 | -32 | -9 | -18 | 3 | .
COc1ccc(-n2c(/C=C/c3ccc4c(c3)OCO4)nc3ccccc3c2=O)cc1 | 0 | 26 | 50* | 17 | -13 | 45*
Oc1cc(Cl)ccc1Oc1ccc(Cl)cc1Cl | 20 | 39 | 48 | 45* | 95* | . | tim10 confirm=68*
COC(=O)C1=C(c2c(C)noc2C)C[C@@H]2CC[C@H]1N2C(=O)NCCNC(C)=O | 2 | -19 | -5 | 3 | 7 | .
CCCCn1c(O)c(C(CC)=Nc2ccc(OCC)cc2)c(=O)[nH]c1=O | 18 | 27 | 18 | 37 | 9 | .
O=P(Nc1ccccc1Cl)(c1ccccc1)c1nc2c(s1)CCCC2 (centres undefined) | -86 | 37 | 35 | 41* | -7 | . | tim10 confirm=21
CCN(CC)c1ccc(N=Cc2c(O)n(-c3ccccc3)c(=O)[nH]c2=O)cc1 | 11 | 27 | 20 | 41* | -1 | . | tim10 confirm=19
Cc1cc(N=Nc2ccccc2C)ccc1N | 41 | 22 | 64* | 22 | -5 | 0
C#C[C@]1(O)[C@H](O)CC2C3CC[C@H]4C[C@@H](O)CC[C@]4(C)C3CC[C@@]21C (some centres undefined) | 37 | -12 | 5 | -8 | . | .
N[C@@H](Cc1c[nH]c2ccccc12)c1nnc(SCc2ccc(Cl)cc2)o1 | 6 | 39 | 13 | 41* | . | . | tim10 confirm=40*
[N-]=[N+]=NCCN1CCC(O)CCC1=O (centres undefined) | 23 | 4 | -12 | -9 | -3 | .
c1ccc2c(c1)[IH]c1ccccc1-2 | . | . | . | . | 30 | .
COC(=O)C1=C(c2cccc(NC(C)=O)c2)C[C@@H]2CC[C@H]1N2C | 10 | -2 | 1 | 0 | -33 | .
COC(=O)C1=C(c2ccc(OC)c(OC)c2)C[C@@H]2CC[C@H]1N2C(=O)NCC1CC1 | 6 | 2 | 9 | 1 | 14 | .
CCCc1nc2ccccc2c(=O)n1-c1ccc(OC)cc1 | 8 | 7 | 0 | 6 | -14 | .
Cc1[nH]c2ccc(OC(F)(F)F)cc2c1CCNCc1ccc(Cl)cc1 | 27 | 28 | 66* | 35 | 6 | 16
CCCc1nc2ccccc2c(=O)n1-c1cccc(OC)c1 | 5 | 9 | 83* | 0 | 16 | 21
CCCCC/C(=N/O)c1c(C)[nH]c2ccccc12 | 9 | 30 | 36 | 34 | -25 | .
CC(CC(C)(C)N1CC1)=NO | . | . | . | . | 14 | .
CN1C(=O)C(=Cc2ccccc2OS(=O)(=O)c2ccccc2)C(=O)N(C)C1=O | -28 | 25 | 77* | 35 | 4 | 73*
O=C1N[C@@H](Cc2ccccc2)C(=O)N2[C@H]1C[C@H]1c3ccccc3N(OOSc3ccccc3)[C@H]12 | 11 | 15 | 25 | 44* | . | . | tim10 confirm=18
Cc1ccsc1C(=O)C1CCCN(Cc2c(C)nn(C(C)C)c2C)C1 (centres undefined) | 12 | 12 | 15 | -18 | -14 | .
